# Hits are enriched below; roughly 2.9% of the tested compounds scored in any of these assays.
# TSHR antag – Antagonists of the Thyroid Stimulating Hormone Receptor: HTS campaign. 330,000 tested, 0.2% active. activity change, negative = inhibition, % at 11.5 µM. TSHR-expressing cells, TSH-stimulated cAMP HTRF, 2 h; active compounds read low;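 active means activity change below a set negative limit, meaning inhibition stronger than a set level, cut at about -70% in these data; inconclusive means activity change between two set negative limits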; further: on the % scale 0 is the no-effect control and ±100 the full control effect
#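 Inhibition of cAMP made by TSHR-expressing cells under TSH stimulation (4nM final, EC80; 2 h, 37 deg C) is quantified with a one-step lysis HTRF kit, anti-cAMP cryptate versus cAMP-d2.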
# DRD3 agonist – qHTS of D3 Dopamine Receptor Agonist: qHTS; D(3) dopamine receptor (Homo sapiens), P35462; D3R DiscoveRx beta-arrestin cells, luminescence, 90 min; max activation, %; 410,000 tested, 0.58% active; in the data active means max activation above about 30%; further: 0% is about no effect
#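 Agonist-mode cell screen: cells plated at 1500/well and incubated overnight at 37 °C, then exposed to library compounds for 90 min at 37 °C. Detection reagent was added for 30–60 min at room temperature, and luminescence was read.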
# B2AR arrestin – qHTS assay of beta-arrestin-biased ligands of beta2-adrenergic receptor | Beta-2 adrenergic receptor (Homo sapiens), P07550 | beta-arrestin recruitment to beta2AR, cell-based reporter | Potency, µM (series often up to 46.1 µM), without a hit: at the highest dose activation, actives largely listed as activators | 330,000 tested, 0.02% active; active means well fitted activation curve with a large enough effect; inconclusive means small, poorly fitted or top-dose-only effect;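 further: potency means the concentration at half of the fitted maximal effect; 0% = DMSO controls and full agonism = EC100 isoproterenol or metaproterenol; nearly all actives have a fitted effect of over 65% in size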
# Target sequence (P07550 whole entry, looked up): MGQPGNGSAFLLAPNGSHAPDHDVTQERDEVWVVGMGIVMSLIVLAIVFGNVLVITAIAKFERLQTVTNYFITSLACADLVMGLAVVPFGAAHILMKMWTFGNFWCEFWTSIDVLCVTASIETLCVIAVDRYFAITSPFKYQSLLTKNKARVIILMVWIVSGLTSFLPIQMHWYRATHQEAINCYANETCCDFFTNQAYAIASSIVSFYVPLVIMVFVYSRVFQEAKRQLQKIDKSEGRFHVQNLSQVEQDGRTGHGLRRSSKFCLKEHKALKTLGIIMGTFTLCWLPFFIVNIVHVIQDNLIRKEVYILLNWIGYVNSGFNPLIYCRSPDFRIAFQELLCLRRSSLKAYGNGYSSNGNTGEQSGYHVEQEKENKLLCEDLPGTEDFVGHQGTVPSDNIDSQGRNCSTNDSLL
# DRD3 antagonist – qHTS of D3 Dopamine Receptor Antagonist: qHTS | 360,000 tested, 2.5% active | D3R cells, DiscoveRx beta-arrestin luminescence, antagonist mode; active compounds read low | D(3) dopamine receptor (Homo sapiens), P35462 | AID 652054, 2013 | max response, negative = inhibition, %; in the data active means max response below about -50%; inconclusive means no clear call, values can overlap the other calls; further: on the % scale 0 is the no-effect control and ±100 the full control effect
#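 Cells plated overnight at 1500 cells/well, then exposed to library compounds with dopamine controls for 90 minutes at 37 degrees C. DiscoveRx reagent added for 30–60 minutes at room temperature; luminescence read, quantitative HTS format.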
# * hit, by the source's call; u = inconclusive; x = no result given; ! = repeats disagree.
SMILES,TSHR antag,DRD3 agonist,B2AR arrestin,DRD3 antagonist
C[C@H](N)C(=O)c1ccccc1,x,0.8,x,x
O=C1NC(=O)N(Cc2ccc(F)cc2)C(=O)/C1=C\c1ccc([N+](=O)[O-])s1,-8.6,-12.8,-0.5%,-55.5*
CCOc1ccc(C2C(C#N)=C(N)Oc3c2c(=O)oc2ccccc32)cc1 (stereo unspecified),35.9,1.2,-0.9%,-0.9
Cc1cc(C)cc(-n2c(C)cc(/C=C3\C(=O)NC(=O)N(C)C3=O)c2C)c1,-4.4,-10.8,-0.2%,-64.6*
O=[N+]([O-])c1ccc(CN2CC=C(c3ccccc3)CC2)cc1,-13.2,-16.4,0.1%,-54.8*
CN1CCc2nc(SCc3ccccc3Br)c(C#N)cc2C1,-5.1,-11.1,-0.1%,-80.5*
CC(=O)O[C@H]1C[C@H](O[C@H]2[C@@H](O)C[C@H](O[C@H]3[C@@H](O)C[C@H](O[C@H]4CC[C@@]5(C)[C@H](CC[C@@H]6[C@@H]5C[C@@H](O)[C@]5(C)[C@@H](C7=CC(=O)OC7)CC[C@]65O)C4)O[C@@H]3C)O[C@@H]2C)O[C@H](C)[C@H]1O[C@@H]1O[C@H](CO)[C@@H](O)[C@H](O)[C@H]1O,x,2.8,x,x
O=C(c1ccc(CS(=O)(=O)c2ccccc2)o1)N1CCC2(CC1)OCCO2,14.8,33.6*,-0.2%,9.1
O=C(c1cccc2ccccc12)C1CCCN(Cc2ccon2)C1 (stereo unspecified),-0.8,-31.4,0.1%,-67.7*
C[C@@H]1C[C@H]2OC(=O)C3(CO3)[C@H]2[C@H](O)[C@]2(C)C(=O)C3OC3[C@@H]12 (stereo partly specified),23.9,x,-0.4%,x
CC(C)[C@H]1C(=O)N2CCC[C@H]2[C@]2(O)O[C@](NC(=O)[C@@H]3C[C@@H]4c5cccc6[nH]cc(c56)C[C@H]4N(C)C3)(C(C)C)C(=O)N12,x,5.2,x,x
CC(N)Cc1ccc2c(c1)OCO2 (stereo unspecified),x,-5.5,x,x
C=CCOC(Cn1ccnc1)c1ccc(Cl)cc1Cl (stereo unspecified),-1.5,-2.8,0.0%,-3.2
CN1CCN(Cc2cc(C(C)(C)C)c(O)c(C(C)(C)C)c2)CC1,-1.4,-8.7,-0.4%,-82.1*
Clc1ccc(COC(Cn2ccnc2)c2ccc(Cl)cc2Cl)c(Cl)c1 (stereo unspecified),-14.3,46.6*!,-0.4%,-7.5
COc1cc2nc(CN3CC=C(c4ccccc4)CC3)[nH]c(=O)c2cc1OC,x,4.8,x,22.3
NCC(O)c1cccc(O)c1 (stereo unspecified),x,3.2,x,x
Fc1ccccc1CCNCc1ccccc1,3.5,-5.1,3.0%,-3.3
C[C@@H]1O[C@@H](O[C@H]2C[C@@H](O)[C@]3(CO)[C@@H]4C(CC[C@]3(O)C2)[C@@]2(O)CC[C@H]([C@@H]3COC(=O)C3)[C@@]2(C)C[C@H]4O)[C@H](O)[C@H](O)[C@H]1O (stereo partly specified),-47.3,x,x,x
C=C1C(=O)O[C@@H]2C[C@@H](C)[C@@H]3C=CC(=O)[C@@]3(C)[C@@H](O)[C@H]12,4.4,-75.4,-0.5%,-102.1*
CN1CCN(c2ccc([N+](=O)[O-])c(NCc3ccco3)c2)CC1,-4.7,-8.8,0.4%,-74.7*
O=C(CNS(=O)(=O)c1ccc(Br)s1)N1CCC2(CC1)OCCO2,-1.0,8.5,-0.2%,-54.6*
C[C@]12CC[C@H]3[C@@H](CCC4=C(Cl)C(=O)CC[C@@]43C)[C@@H]1CC[C@@H]2O,x,-6.6,x,x
O=C(C[C@@H]1NCCC[C@H]1O)Cn1cnc2cc(Br)c(Cl)cc2c1=O,x,-8.3,x,x
CCn1c(=N)n(Cc2ccccc2F)c2ccccc21,12.0,-1.3,-0.6%,15.7
SMILES,TSHR antag,DRD3 agonist,B2AR arrestin,DRD3 antagonist
Fc1ccc(Cn2nnnc2C(c2ccc(Cl)cc2)N2CC=C(c3ccc(F)cc3)CC2)cc1 (stereo unspecified),21.6,-4.3,-0.3%,-15.2
Cc1c(N=Nc2c(O)[nH]c(=S)[nH]c2=O)c(=O)n(-c2ccccc2)n1C,13.2,-15.5,-0.4%,-65.6*
CC(C)(C)n1nnnc1C(c1cc2ccccc2o1)N1CCC2(CC1)C(=O)NCN2c1ccccc1 (stereo unspecified),x,-13.0,x,-98.9*
O=C(c1ccc(CNS(=O)(=O)c2ccccc2)cc1)N1CCC2(CC1)OCCO2,-6.7,-0.4,-0.2%,-53.4*
Cc1cccc(CSc2nc3c(cc2C#N)CN(C)CC3)c1,-4.8,-0.9,0.0%,-26.0
Cc1c(N=Cc2c(O)n(CCc3ccccc3)c(=O)[nH]c2=O)c(=O)n(-c2ccccc2)n1C,3.0,-2.6,-0.1%,0.0
Fc1ccccc1CCNCc1cccc(Cl)c1Cl,16.1,-31.6,-0.3%,-57.6*
CC(C)COC(=O)c1ccccc1C(=O)OCC(C)C,4.6,-4.7,-0.3%,-5.2

# Source: PubChem BioAssay (National Center for Advancing Translational Sciences (NCATS))
